PABP1 MLLE inh: blocks PAM2 peptide binding to the PABP1 MLLE domain; P11940; GST-MLLE / FITC-PAM2 fluorescence polarization; inhibition, % at 20 µM; 360,000 tested, 0.36% active; AID 588489; in the data active = inhibition above about 35%, passing the limit was not always enough;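 also: plate controls were DMSO wells with GST-MLLE for no effect and wells lacking GST-MLLE protein for full effect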
eIF4E-4G inh: blocks eIF4E binding to eIF4G | P63073+Q04637 | TR-FRET eIF4E-eIF4GI(517-606) binding, 2 h | inhibition, % at 21.7 µM | 220,000 tested, 0.37% active | AID 782;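 active = inhibition above about 30%, limit read from the data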;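 also: 0% = full FRET control wells and 100% = background wells lacking eIF4GI fragment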
eIF4H inh: inhibitors of RNA binding by human eIF4H. Q15056. eIF4H fluorescence polarization binding assay. inhibition, % at 35 µM. 290,000 tested, 0.94% active;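 also: calls also rest on retests at 20 µM and on dose response follow-up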
PABP polyA inh: blocks human PABP binding to poly(A) RNA | 290,000 tested, 1% active | calls only at 35 µM | fluorescence polarization | P11940 | AID 2014;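 also: calls also rest on retests at 20 µM and on dose response follow-up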
PERK inh: inhibitors of human PERK kinase; Q9NZJ5; CHO PERK-DD fusion, SEAP luminescence translation reporter; inhibition, % at 5.6 µM; 220,000 tested, 0.17% active;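 active = inhibition above the mean inhibition of all tested compounds plus 3 SD, set separately per screening campaign, cut at about 2.9% in these data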;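 also: PERK kinase domain activated by AP20187 dimerizer at 100 nM; 0% = DMSO with dimerizer and 100% = rapamycin at 8.4 µM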
An asterisk follows results filed as active. Shown are actives, neighbours in structure and some others; about 1.6% of the full set was active somewhere. Unless noted, no rule for the calls is given here.

How did C=C(C)C(=O)Nc1cccc(C2=NOC3(C2)C[C@H](C(N)=O)N(C(=O)c2ccccc2C(=O)c2ccccc2)C3)c1 (some centres undefined) do in these assays?
PABP1 MLLE inh: 1; eIF4E-4G inh: 8; eIF4H inh: 98*; PABP polyA inh: active

Results for O=C(c1cccc(C(F)(F)F)c1)C1CCCN(C(=O)CCn2cnnn2)C1 (centres undefined) ?
PABP1 MLLE inh: -11; eIF4E-4G inh: -4; eIF4H inh: -2; PABP polyA inh: inactive; PERK inh: 1

Results for Cc1csc(SCC(=O)c2cc(C)n(Cc3cccs3)c2C)n1 ?
PABP1 MLLE inh: 24; eIF4E-4G inh: 0; eIF4H inh: 6; PABP polyA inh: inactive; PERK inh: 0

What do the screens show for `Cc1ccc(-n2c(=O)c3c4c(sc3n3c(=S)[nH]nc23)CCC4)cc1`?
PABP1 MLLE inh: -94; eIF4E-4G inh: 26; eIF4H inh: 0; PABP polyA inh: inactive; PERK inh: 0

Results for COc1ccc(C2=CC(c3ccco3)n3ncnc3N2)cc1 (centres undefined) ?
PABP1 MLLE inh: 144; eIF4E-4G inh: 0; eIF4H inh: inconclusive; PABP polyA inh: inactive; PERK inh: 1

Results for CCN(CC)c1nc2ccccc2nc1C(C#N)C(=O)NCCCOC (centres undefined) ?
PABP1 MLLE inh: -18; eIF4E-4G inh: 6; eIF4H inh: 21; PABP polyA inh: inactive; PERK inh: -1

Results for O=C(CCc1nnc2ccc(NCc3ccco3)nn12)Nc1ccccn1 ?
PABP1 MLLE inh: 14; eIF4H inh: 88*; PABP polyA inh: inactive

What do the screens show for `N#Cc1c(N2CCCC(O)C2)nc(N)c2c(N)nc3c(c12)CC(=O)N3C12CC3CC(CC(C3)C1)C2` (centres undefined)?
PABP1 MLLE inh: -42; eIF4E-4G inh: 0; eIF4H inh: 91*; PABP polyA inh: active; PERK inh: 1

Results for CC1CN(Cc2ccccc2)c2nc3c(c(=O)[nH]c(=O)n3C)n2C1 (centres undefined) ?
PABP1 MLLE inh: 4; eIF4E-4G inh: 83*; eIF4H inh: -1; PABP polyA inh: inactive; PERK inh: -2

What do the screens show for `COc1ccc2c(c1)sc(=N)n2C`?
PABP1 MLLE inh: -68; eIF4E-4G inh: 11; eIF4H inh: -14; PABP polyA inh: inactive; PERK inh: 1

How did CCCCCCCn1c2c(c(=N)c3ccccc31)CCC2 do in these assays?
PABP1 MLLE inh: -99; eIF4E-4G inh: 12; eIF4H inh: -4; PABP polyA inh: active; PERK inh: 0

Results for C/C(N=Nc1nc2ccccc2s1)=N\Nc1ccccc1O ?
PABP1 MLLE inh: 0; eIF4E-4G inh: 1; eIF4H inh: 2; PABP polyA inh: inactive; PERK inh: -1

How did CCc1c(O)nc(SCc2nc3ccccc3c(=O)[nH]2)[nH]c1=O do in these assays?
PABP1 MLLE inh: 39*; eIF4E-4G inh: 2; eIF4H inh: active; PABP polyA inh: active; PERK inh: -1

How did CCOC(=O)C(=O)NN=C(c1ccccc1)c1ccccc1 do in these assays?
PABP1 MLLE inh: 4; eIF4E-4G inh: 2; eIF4H inh: 2; PABP polyA inh: inactive; PERK inh: 1

Results for CC(=O)N1c2ccc(S(=O)(=O)N3CCCC3C(=O)Nc3ccc(C)cc3)cc2CC1C (centres undefined) ?
PABP1 MLLE inh: 3; eIF4H inh: 54; PABP polyA inh: active

What do the screens show for `NC(CO)(CO)COCc1ccccc1`?
PABP1 MLLE inh: 10; eIF4E-4G inh: 0; eIF4H inh: 68; PABP polyA inh: active; PERK inh: 1

What do the screens show for `Cn1c2ccccc2c2cc(/C=N/NC(=O)c3cc(O)ccc3O)ccc21`?
PABP1 MLLE inh: -1; eIF4H inh: 86*; PABP polyA inh: active

Results for O=C(CSc1nc(-c2ccc(F)cc2)nc2c1Cc1ccccc1O2)Nc1cccc(C(=O)O)c1 ?
PABP1 MLLE inh: -4; eIF4E-4G inh: 63*; eIF4H inh: 81; PABP polyA inh: inactive; PERK inh: 1

What do the screens show for `CC(O)/C=C/c1ccc2ccccc2n1` (centres undefined)?
PABP1 MLLE inh: 38*; eIF4E-4G inh: 3; eIF4H inh: 1; PABP polyA inh: inactive; PERK inh: 0

How did CN(C)c1ccc(-c2cc(NC=O)c3ncc(-c4ccc(F)c(Cl)c4)n3c2)cc1 do in these assays?
PABP1 MLLE inh: -102

What do the screens show for `N#Cc1ccc(N=c2ssnc2Cl)cc1`?
PABP1 MLLE inh: 24; eIF4E-4G inh: 26; eIF4H inh: -6; PABP polyA inh: inactive; PERK inh: 0

What do the screens show for `CC(NC(=S)NC(=O)c1cccs1)c1ccccc1` (centres undefined)?
PABP1 MLLE inh: 22

How did Cc1cccc(NC(=O)c2sc3nc4c(c(-c5cccs5)c3c2N)CN(C)CC4)c1 do in these assays?
PABP1 MLLE inh: -12; eIF4E-4G inh: -3; eIF4H inh: 110*; PABP polyA inh: active; PERK inh: -2

What do the screens show for `C#CCOCCOCCOCCNc1nc(N2CCN(C(=O)[C@H]([C@@H](C)CC)n3cc([C@@H](N)CC(C)C)nn3)CC2)nc(N2CCN(C(=O)[C@H](CCCCN)n3cc([C@@H](N)CC(C)C)nn3)CC2)n1`?
eIF4E-4G inh: 3; eIF4H inh: 55*; PABP polyA inh: active; PERK inh: 1

What do the screens show for `CC(=O)c1cccc(NC(=O)c2nc(-c3ccccc3)oc2C)c1`?
PABP1 MLLE inh: -3; eIF4E-4G inh: 40*; eIF4H inh: -3; PABP polyA inh: inactive; PERK inh: 0

Results for CC(C)(C(=O)N1CCC1(C)C(=O)NS(=O)(=O)c1cccc(C#N)c1)c1ccccc1 (centres undefined) ?
PABP1 MLLE inh: -4

How did Cc1cc(N(C)C(=O)c2ccc3c(c2)S(=O)(=O)c2cc(Cl)ccc2C3=O)c(C(F)(F)F)o1 do in these assays?
PABP1 MLLE inh: 0

Results for Nc1nc(-c2ccco2)c(-c2ccco2)s1 ?
PABP1 MLLE inh: 44*; eIF4E-4G inh: 2; eIF4H inh: inconclusive; PABP polyA inh: inconclusive; PERK inh: 2

How did O=c1c2cccc3c(N4CCOCC4)ccc(c32)c2nc3ccccc3n12 do in these assays?
eIF4H inh: 122; PABP polyA inh: active

Results for O=C1CSC(=Nc2ccccc2)N1Cc1ccccc1 ?
PABP1 MLLE inh: -13; eIF4E-4G inh: -3; eIF4H inh: -8; PABP polyA inh: inactive; PERK inh: 1

How did CCOC(=O)N1CCC2(CC1)C(C#N)=C(N)Oc1c2c(C)nn1-c1cccc(Cl)c1 do in these assays?
PABP1 MLLE inh: 14; eIF4E-4G inh: 4; eIF4H inh: 71*; PABP polyA inh: active; PERK inh: 1

Results for C[n+]1ccccc1/C=C/c1ccc2ncccc2c1 ?
PABP1 MLLE inh: -101; eIF4H inh: 10; PABP polyA inh: active

What do the screens show for `CNC(=O)C(=O)NCC1OCCN1S(=O)(=O)c1ccc(OC)c(OC)c1` (centres undefined)?
PABP1 MLLE inh: -2; eIF4H inh: -6; PABP polyA inh: inactive

What do the screens show for `Cc1cc(=O)[nH]c(SCn2nnc3ccccc3c2=O)n1`?
PABP1 MLLE inh: 43*; eIF4E-4G inh: -3; eIF4H inh: -11; PABP polyA inh: inactive; PERK inh: -2

How did CC1(C(=O)NS(=O)(=O)C2CC2)CCCN(C(=O)c2ccccc2OC(F)(F)F)C1 (centres undefined) do in these assays?
PABP1 MLLE inh: -7

How did O=C1N=C(N2CCOCC2)S/C1=C/c1cc2c(cc1[N+](=O)[O-])OCO2 do in these assays?
PABP1 MLLE inh: -7; eIF4E-4G inh: -1; eIF4H inh: 87*; PABP polyA inh: active; PERK inh: -1

Screening results deposited in PubChem by several laboratories.
